The text below walks through data of PubChem BioAssay (EPA / NIEHS).

The target of assay [1] is Myc proto-oncogene protein (Homo sapiens) (UniProt P01106). The assay is described as follows: ATG_Myc_CIS: Attagene CIS-FACTORIAL HepG2 Assay for human Myelocytomatosis (Myc) Proto-Oncogene Transcription Factor (AID 2282990). As to conditions: HepG2, Attagene cis-reporter transcription factor activity; actives raise or lower the signal. Put shortly: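 DMSO-normalised, bidirectionally fitted reporter mRNA signal. HepG2 cells transfected with cis reporter constructs, treated 24 h; transcripts detected by RT-PCR, 6-FAM primer extension and CE.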
Sequence of Myc proto-oncogene protein (Homo sapiens) (P01106 whole entry, looked up): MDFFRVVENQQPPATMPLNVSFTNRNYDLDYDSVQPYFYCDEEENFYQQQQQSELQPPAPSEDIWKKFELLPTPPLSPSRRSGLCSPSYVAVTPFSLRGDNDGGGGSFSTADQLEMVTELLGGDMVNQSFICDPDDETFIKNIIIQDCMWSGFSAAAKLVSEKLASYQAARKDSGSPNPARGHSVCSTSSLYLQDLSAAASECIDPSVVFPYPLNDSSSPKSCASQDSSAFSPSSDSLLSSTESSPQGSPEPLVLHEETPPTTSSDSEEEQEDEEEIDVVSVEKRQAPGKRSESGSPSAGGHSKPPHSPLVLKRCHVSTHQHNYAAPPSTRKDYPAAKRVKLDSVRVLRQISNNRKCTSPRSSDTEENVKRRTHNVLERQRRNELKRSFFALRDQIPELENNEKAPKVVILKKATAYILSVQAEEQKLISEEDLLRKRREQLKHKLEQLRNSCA

The nature of assay [2]: ATG_NF_kB_CIS: Attagene CIS-FACTORIAL HepG2 Assay for human Nuclear Factor Kappa B (NF-kB) (AID 2282991). As to conditions: HepG2 Attagene cis-factorial NF-kB reporter mRNA; actives raise or lower the signal. In short, it runs like this:
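Endogenous transcription factor activity in HepG2 was captured via cis-regulated reporter constructs; after 24 h dosing, reporter mRNA was reverse-transcribed, amplified, fluorescently labelled and sized by capillary electrophoresis, with activity fitted bidirectionally relative to DMSO.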

A short description of assay [3]: ATG_NRF2_ARE_CIS: Attagene CIS-FACTORIAL HepG2 Assay for human Nuclear Factor Erythroid 2 Related Factor 2 (NFR2) response to Antioxidant Response Elements (ARE) (AID 2282992). As to conditions: HepG2 Attagene ARE/NRF2 reporter, transcription factor activity; actives raise or lower the signal. Put shortly: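 Endogenous transcription factor activity read out as reporter transcript levels (RT-PCR plus capillary electrophoresis, fluorescence) in transiently transfected HepG2 cells. Measured at 24 h after dosing; gain or loss of signal fitted versus DMSO.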

Assay [4] in a line: ATG_Oct_MLP_CIS: Attagene CIS-FACTORIAL HepG2 Assay for human Octamer-Binding Transcription Factor (Oct) (AID 2282993). As to conditions: HepG2 Attagene cis-factorial Oct reporter, mRNA; actives raise or lower the signal. In short, it runs like this:
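HepG2 cells transiently transfected with cis-promoter-driven multiplexed reporter transcription units, dosed for 24 h. Reporter mRNA quantified by RT-PCR, fluorescent labelling, HpaI digestion and capillary electrophoresis; bidirectional fits versus DMSO baseline.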

Assay [5] concerns the target Cellular tumor antigen p53 (Homo sapiens) (UniProt P04637). The assay is described as follows: ATG_p53_CIS: Attagene CIS-FACTORIAL HepG2 Assay for human p53 Transcription Factor (AID 2282994). As to conditions: HepG2 p53 cis-element reporter, Attagene mRNA; actives raise or lower the signal. In short, it runs like this:
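Endogenous p53 activity read in transiently transfected HepG2 from a cis-element-driven reporter transcript after 24 h exposure. RNA reverse-transcribed, PCR-amplified, fluorescently labelled and sized by capillary electrophoresis; gain or loss fitted against DMSO baseline.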

Assay [6] concerns the target human Peroxisome Proliferator-activated Receptor delta (PPARd), PPARD (gene 5467) (UniProt Q03181). The assay is described as follows: ATG_PPARd_TRANS: Attagene TRANS-FACTORIAL HepG2 Assay for human Peroxisome Proliferator-activated Receptor delta (PPARd) (AID 2283002; active means hit-call score of the fitted dose curve at least 0.9, where 1 is the maximum). Put shortly:
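Measured quantity: GAL4-UAS reporter transcript induction in HepG2 after 24 h chemical dosing, with NR-Gal4 chimeras supplied by transient transfection. Detection by RT-PCR and capillary electrophoresis; upward fit against DMSO.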

Assay [7] concerns the target human Retinoic Acid Receptor gamma (RARg), RARG (gene 5916) (UniProt P13631). The assay is described as follows: ATG_RARg_TRANS: Attagene TRANS-FACTORIAL HepG2 Assay for human Retinoic Acid Receptor gamma (RARg) (AID 2283009; active means hit-call score of the fitted dose curve at least 0.9, where 1 is the maximum). In short, it runs like this:
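Gain-of-signal relative to DMSO is reported from fluorescent capillary electrophoresis of RT-PCR reporter products. These came from HepG2 cells expressing transfected RARg-GAL4 chimeras with UAS reporters, harvested 24 h after dosing.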

The target in assay [8] is Peroxisome proliferator-activated receptor gamma (Homo sapiens) (UniProt P37231). Briefly: ATG_PPARg_TRANS: Attagene TRANS-FACTORIAL HepG2 Assay for human Peroxisome Proliferator-activated Receptor-gamma (PPARg) (AID 2283007; active means hit-call score of the fitted dose curve at least 0.9, where 1 is the maximum). In short, it runs like this: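 A TRANS-format multiplexed reporter assay measures activity of an exogenous chimeric NR-Gal4 protein in HepG2 cells. After 24 h of chemical exposure, reporter transcripts are amplified, fluorescently labelled and sized by capillary electrophoresis, with gain of signal scored against DMSO.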
Sequence of Peroxisome proliferator-activated receptor gamma (Homo sapiens) (P37231 whole entry, looked up, the tested form may be a part): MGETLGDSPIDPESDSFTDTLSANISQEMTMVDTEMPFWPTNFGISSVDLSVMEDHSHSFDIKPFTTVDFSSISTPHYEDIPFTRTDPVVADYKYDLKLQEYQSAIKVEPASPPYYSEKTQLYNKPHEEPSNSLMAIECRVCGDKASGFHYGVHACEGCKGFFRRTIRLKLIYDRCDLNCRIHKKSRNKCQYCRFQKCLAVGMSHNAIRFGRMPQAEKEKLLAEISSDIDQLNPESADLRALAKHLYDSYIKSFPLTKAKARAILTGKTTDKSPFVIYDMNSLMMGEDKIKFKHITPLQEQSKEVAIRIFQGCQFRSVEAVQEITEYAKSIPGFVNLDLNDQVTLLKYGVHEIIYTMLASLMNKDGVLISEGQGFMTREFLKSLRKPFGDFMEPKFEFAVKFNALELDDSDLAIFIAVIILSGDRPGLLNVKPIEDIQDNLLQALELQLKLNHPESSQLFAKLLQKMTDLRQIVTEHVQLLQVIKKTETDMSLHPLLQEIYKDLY

Assay [9] has as its target Nuclear receptor subfamily 1 group I member 2 (Homo sapiens) (UniProt O75469). Briefly: ATG_PXR_TRANS: Attagene TRANS-FACTORIAL HepG2 Assay for human Pregnane X Receptor (PXR) (AID 2283008; active means hit-call score of the fitted dose curve at least 0.9, where 1 is the maximum). In short, it runs like this: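 Transactivation by exogenous PXR–GAL4 fusion measured as reporter transcript induction after 24 h compound treatment of transfected human HepG2 cells. Read-out via RT-PCR and capillary electrophoresis of labelled fragments, fitted upward relative to DMSO.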

The target of assay [10] is human RAR-related Orphan Receptor beta (RORb), RORB (gene 6096) (UniProt Q92753). Briefly: ATG_RORb_TRANS: Attagene TRANS-FACTORIAL HepG2 Assay for human RAR-related Orphan Receptor beta (RORb) (AID 2283010; active means hit-call score of the fitted dose curve at least 0.9, where 1 is the maximum). In short, it runs like this:
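Multiplexed transcription-factor reporter assay: HepG2 cells transiently carrying NR-Gal4/GAL4-UAS constructs, 24 h treatment, mRNA quantified by RT-PCR plus capillary electrophoresis fluorescence; activity scored as induction over DMSO.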

The target in assay [11] is human Retinoic Acid Receptor beta (RARb), RARB (gene 5915) (UniProt P10826). Briefly: ATG_RARb_TRANS: Attagene TRANS-FACTORIAL HepG2 Assay for human Retinoic Acid Receptor beta (AID 2283004; active means hit-call score of the fitted dose curve at least 0.9, where 1 is the maximum). In short, it runs like this:
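Transient transfection of HepG2 with multiple reporter units → chemical dosing, 24 h → total RNA isolation → RT with oligo(dT) → reporter-specific PCR, 6-FAM primer extension, HpaI digest → capillary electrophoresis. Positive direction vs DMSO control.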

Assay [12] concerns the target Retinoic acid receptor alpha (Homo sapiens) (UniProt P10276). Briefly: ATG_RARa_TRANS: Attagene TRANS-FACTORIAL HepG2 Assay for human Retinoic Acid Receptor alpha (RARa) (AID 2283005; active means hit-call score of the fitted dose curve at least 0.9, where 1 is the maximum;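 on AC50: potency for increased reporter signal meaning RARa activation over DMSO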). Put shortly:
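HepG2 cells transiently transfected with multiple reporter units expressing chimeric RARα-GAL4 fusion, with GAL4-UAS-driven reporters. After 24 h compound exposure, reporter mRNA induction quantified by RT-PCR and capillary electrophoresis with fluorescent labeling; gain-of-signal fitted relative to DMSO control.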

The target of assay [13] is human RAR-related Orphan Receptor gamma (RORg), RORC (gene 6097) (UniProt P51449). The assay is described as follows: ATG_RORg_TRANS: Attagene TRANS-FACTORIAL HepG2 Assay for human RAR-related Orphan Receptor gamma (RORg) (AID 2283011; active means hit-call score of the fitted dose curve at least 0.9, where 1 is the maximum). In short, it runs like this: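 First, HepG2 liver cells were transfected with GAL4-UAS-driven reporter constructs and the RORg-Gal4 fusion. Next, they were treated with chemical for 24 h. Finally, reporter mRNA was quantified by RT-PCR and capillary electrophoresis, with upward activity fitted against DMSO.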
Sequence of human RAR-related Orphan Receptor gamma (RORg), RORC (gene 6097) (P51449 whole entry, looked up, the tested form may be a part): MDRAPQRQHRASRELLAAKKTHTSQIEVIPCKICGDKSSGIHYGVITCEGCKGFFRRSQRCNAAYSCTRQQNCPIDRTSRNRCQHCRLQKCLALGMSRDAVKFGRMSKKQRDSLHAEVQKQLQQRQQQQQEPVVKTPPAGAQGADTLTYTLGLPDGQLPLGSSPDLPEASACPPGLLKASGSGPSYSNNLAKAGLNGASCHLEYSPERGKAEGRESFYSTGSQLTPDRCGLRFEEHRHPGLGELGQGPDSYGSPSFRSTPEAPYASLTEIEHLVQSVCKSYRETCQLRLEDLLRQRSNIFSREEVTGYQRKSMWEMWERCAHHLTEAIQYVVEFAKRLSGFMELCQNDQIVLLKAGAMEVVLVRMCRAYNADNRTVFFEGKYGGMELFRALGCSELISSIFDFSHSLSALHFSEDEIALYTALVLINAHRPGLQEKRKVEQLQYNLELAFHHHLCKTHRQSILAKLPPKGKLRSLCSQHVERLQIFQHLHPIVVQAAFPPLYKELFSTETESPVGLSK

Inconclusive results are not listed. Activity calls are given as the source filed them. How the source made its calls, unless noted: active means hit-call score of the fitted dose curve at least 0.9, where 1 is the maximum; inactive means score below 0.9.

Sequence of human Peroxisome Proliferator-activated Receptor delta (PPARd), PPARD (gene 5467) (Q03181 whole entry, looked up, the tested form may be a part): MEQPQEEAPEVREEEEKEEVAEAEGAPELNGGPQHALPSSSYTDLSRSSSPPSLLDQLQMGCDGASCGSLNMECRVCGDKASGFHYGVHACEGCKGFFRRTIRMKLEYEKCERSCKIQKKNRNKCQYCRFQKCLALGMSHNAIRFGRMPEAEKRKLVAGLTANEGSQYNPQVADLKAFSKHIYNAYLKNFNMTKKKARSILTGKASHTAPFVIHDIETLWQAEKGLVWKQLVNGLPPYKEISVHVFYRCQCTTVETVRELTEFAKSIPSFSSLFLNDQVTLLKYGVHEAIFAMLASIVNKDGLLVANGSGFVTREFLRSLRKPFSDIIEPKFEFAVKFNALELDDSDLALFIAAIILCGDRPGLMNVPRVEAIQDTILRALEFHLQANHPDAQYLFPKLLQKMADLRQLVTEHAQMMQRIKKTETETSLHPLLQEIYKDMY
Sequence of Nuclear receptor subfamily 1 group I member 2 (Homo sapiens) (O75469 whole entry, looked up, the tested form may be a part): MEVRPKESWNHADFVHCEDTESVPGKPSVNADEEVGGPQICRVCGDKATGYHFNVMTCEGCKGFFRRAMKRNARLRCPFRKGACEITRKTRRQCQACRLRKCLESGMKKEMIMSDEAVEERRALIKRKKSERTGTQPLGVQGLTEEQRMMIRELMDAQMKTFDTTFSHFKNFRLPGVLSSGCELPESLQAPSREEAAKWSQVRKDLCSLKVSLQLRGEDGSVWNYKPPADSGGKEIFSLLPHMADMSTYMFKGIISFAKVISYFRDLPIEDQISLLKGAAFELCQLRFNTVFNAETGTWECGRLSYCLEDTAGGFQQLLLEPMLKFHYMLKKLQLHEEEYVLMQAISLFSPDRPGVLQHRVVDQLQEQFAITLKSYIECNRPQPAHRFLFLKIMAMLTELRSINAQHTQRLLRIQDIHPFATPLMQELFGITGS
Sequence of human RAR-related Orphan Receptor beta (RORb), RORB (gene 6096) (Q92753 whole entry, looked up, the tested form may be a part): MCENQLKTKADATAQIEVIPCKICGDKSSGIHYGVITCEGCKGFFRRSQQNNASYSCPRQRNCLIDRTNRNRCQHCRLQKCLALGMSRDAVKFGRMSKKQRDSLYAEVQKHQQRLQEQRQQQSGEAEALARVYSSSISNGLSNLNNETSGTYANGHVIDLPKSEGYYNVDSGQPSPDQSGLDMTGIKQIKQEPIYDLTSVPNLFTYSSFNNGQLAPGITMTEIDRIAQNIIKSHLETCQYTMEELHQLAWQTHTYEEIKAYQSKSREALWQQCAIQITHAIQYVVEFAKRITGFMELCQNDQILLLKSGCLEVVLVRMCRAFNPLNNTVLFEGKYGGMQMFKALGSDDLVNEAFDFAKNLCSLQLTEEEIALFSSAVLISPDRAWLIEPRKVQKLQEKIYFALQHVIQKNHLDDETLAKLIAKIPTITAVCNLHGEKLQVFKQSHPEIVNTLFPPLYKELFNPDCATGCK
Sequence of Cellular tumor antigen p53 (Homo sapiens) (P04637 whole entry, looked up): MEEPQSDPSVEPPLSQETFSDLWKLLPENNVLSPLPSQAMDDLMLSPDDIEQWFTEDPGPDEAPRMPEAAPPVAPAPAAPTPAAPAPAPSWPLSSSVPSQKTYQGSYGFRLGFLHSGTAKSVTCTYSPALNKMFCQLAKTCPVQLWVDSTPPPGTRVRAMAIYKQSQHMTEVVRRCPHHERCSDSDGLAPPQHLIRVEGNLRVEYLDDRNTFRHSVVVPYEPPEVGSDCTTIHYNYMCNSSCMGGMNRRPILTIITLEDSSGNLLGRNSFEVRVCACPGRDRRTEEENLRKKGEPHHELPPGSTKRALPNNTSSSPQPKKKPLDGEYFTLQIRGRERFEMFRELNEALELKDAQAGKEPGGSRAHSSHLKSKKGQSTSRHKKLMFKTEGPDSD
Sequence of human Retinoic Acid Receptor gamma (RARg), RARG (gene 5916) (P13631 whole entry, looked up, the tested form may be a part): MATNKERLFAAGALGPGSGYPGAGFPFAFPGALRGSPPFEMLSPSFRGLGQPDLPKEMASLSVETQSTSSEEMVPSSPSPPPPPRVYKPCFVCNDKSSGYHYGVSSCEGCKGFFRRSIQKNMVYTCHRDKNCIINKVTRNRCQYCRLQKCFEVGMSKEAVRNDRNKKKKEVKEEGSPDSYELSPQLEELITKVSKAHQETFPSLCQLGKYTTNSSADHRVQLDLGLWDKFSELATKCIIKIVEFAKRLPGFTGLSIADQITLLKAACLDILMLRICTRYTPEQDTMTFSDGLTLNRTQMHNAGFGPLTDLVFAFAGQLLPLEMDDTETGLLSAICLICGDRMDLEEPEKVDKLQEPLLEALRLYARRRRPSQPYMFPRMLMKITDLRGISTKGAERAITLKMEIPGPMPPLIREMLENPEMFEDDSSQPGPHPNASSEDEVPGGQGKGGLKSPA
Sequence of human Retinoic Acid Receptor beta (RARb), RARB (gene 5915) (P10826 whole entry, looked up): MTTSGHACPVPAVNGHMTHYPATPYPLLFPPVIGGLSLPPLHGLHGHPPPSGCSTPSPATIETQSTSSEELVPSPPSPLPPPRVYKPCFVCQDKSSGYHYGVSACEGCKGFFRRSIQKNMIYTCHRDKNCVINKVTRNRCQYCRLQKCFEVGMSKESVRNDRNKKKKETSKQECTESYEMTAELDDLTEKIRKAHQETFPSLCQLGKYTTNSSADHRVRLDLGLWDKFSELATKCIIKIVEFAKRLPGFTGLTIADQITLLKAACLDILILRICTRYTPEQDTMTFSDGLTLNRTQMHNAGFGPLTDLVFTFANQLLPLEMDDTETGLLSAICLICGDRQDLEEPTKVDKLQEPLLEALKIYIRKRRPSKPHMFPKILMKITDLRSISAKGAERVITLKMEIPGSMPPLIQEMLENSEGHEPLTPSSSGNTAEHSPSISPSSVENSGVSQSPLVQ
Sequence of Retinoic acid receptor alpha (Homo sapiens) (P10276 whole entry, looked up, the tested form may be a part): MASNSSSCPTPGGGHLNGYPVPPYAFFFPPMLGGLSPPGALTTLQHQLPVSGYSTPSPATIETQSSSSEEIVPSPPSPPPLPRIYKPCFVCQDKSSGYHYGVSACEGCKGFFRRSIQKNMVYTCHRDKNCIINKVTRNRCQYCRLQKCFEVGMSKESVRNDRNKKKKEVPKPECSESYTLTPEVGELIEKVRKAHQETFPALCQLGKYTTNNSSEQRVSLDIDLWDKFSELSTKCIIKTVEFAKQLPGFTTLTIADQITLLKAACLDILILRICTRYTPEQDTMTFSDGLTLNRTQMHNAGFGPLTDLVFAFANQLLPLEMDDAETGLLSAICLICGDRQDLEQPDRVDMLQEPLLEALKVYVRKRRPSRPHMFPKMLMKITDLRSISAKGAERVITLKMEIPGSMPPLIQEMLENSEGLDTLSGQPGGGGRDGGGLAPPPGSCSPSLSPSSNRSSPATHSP

Turning to `CC(C)c1ccccc1O`, the compound was classed as inactive in [1], in [2], in assay [3], in assay [4], in assay [5] and in [6]. Further, in [7], the result was inactive.

By AC50 is commonly meant the concentration at which the activity in the assay is half-maximal. As to `C#CC(C)N(C)C(=O)Nc1ccc(Cl)cc1` (centres undefined), the result in assay [1], in assay [2], in assay [4], in assay [5], in assay [8] and in [9] was inactive. The result in [7] and in [10] was inactive. In addition, in assay [3], the AC50 was 48.4 µM (active).

Take `CC(C)CCCCCCc1ccc(OCCOCCO)cc1`: the call in [1], in assay [2], in assay [3], in assay [4], in [5] and in assay [11] was inactive. For the same compound, the result in assay [9] and in assay [7] was inactive. In addition, in [12], the AC50 is 10.2 µM (active).

On to `CSc1c(Cl)c(Cl)c(Cl)c(Cl)c1Cl`, for which the AC50 is 167 µM (active) in assay [1], 48.4 µM (active) in assay [3], 139 µM (active) in assay [4] and 8.95 µM (active) in [9]. Also, the outcome in [2], in assay [5], in assay [11] and in [7] was inactive.

Take `CC1=CC[C@@]23C[C@@H]1C(C)(C)[C@@H]2CC[C@H]3C`: the outcome in assay [1], in assay [2], in assay [4], in [5], in assay [8] and in assay [9] was inactive. In addition, the compound was classed as inactive in assay [10] and in assay [13]. Moreover, the AC50 in assay [3] is 100 µM (active).

In the case of `CC(C)CCOC(=O)c1ccccc1`, the result in assay [1], in assay [2], in assay [3], in assay [4], in assay [5] and in [9] was inactive. The compound was classed as inactive in assay [10].

As for `Cc1c(C2(c3cc(Br)c(O)c(Br)c3C)OS(=O)(=O)c3ccccc32)cc(Br)c(O)c1Br`, the result in assay [1], in assay [2], in assay [4], in [5], in assay [6] and in assay [8] was inactive. The result in assay [7], in [10] and in assay [13] was inactive. The AC50 was 52.5 µM (active) in assay [3] and 13 µM (active) in assay [9].

As for `C1CCCCC1`, the call in assay [1], in assay [2], in assay [3], in [4], in assay [5] and in [9] was inactive. Also, the compound was called inactive in [10] and in assay [13].

As to `CS(C)=O`, the compound was classed as inactive in assay [1], in assay [2], in [3], in [4], in [5] and in assay [12]. Besides, the compound was called inactive in assay [9], in assay [7] and in assay [10].

`[Cl][Au]([Cl])[Cl]`: the compound was called inactive in assay [1], in assay [2], in assay [4], in [5], in assay [6] and in assay [13]. Further, the AC50 in [3] is 0.156 µM (active).
